Test systems include INSRR; INSR; IRAK1; IRAK3; IRAK4; ITK.
Conditions in all cases: concentration: 1 μM, replicates: in singlicate; n = 1
In a further experiment the test system is T1, IKK-alpha.
T1 construct: gene CHUK

The subject of a further experiment is T2, IKK-beta.
T2 construct: gene IKBKB

The test system of a further experiment is T3, IKK-epsilon.
T3 construct: gene IKBKE

In experiment [1] the test system is JAK1(JH1domain-catalytic).

Data on nine molecules can be found in PMC5540273 (PLoS ONE, 2017).

Molecules are shown by their SMILES.
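Further: KINOMEscan kinase panel screen.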

For `COC(=O)Nc1nc2ccc(Oc3ccc(CC(=O)Nc4cc(C(F)(F)F)ccc4F)cc3)cc2[nH]1` [GW680903], the “%Inh” value in the experiment with IKK-alpha amounted to 7%; with IKK-beta, 1%; in the experiment with IKK-epsilon, 0%; in the experiment with INSRR it was 0%; with INSR, 0%; with IRAK1, 26%. In addition, the “%Inh” value in the experiment with IRAK3 is 0%; in the experiment on IRAK4 it was 14%; in the experiment on ITK it was 14%; in experiment [1] it was 6%.
For the molecule `COc1cc(Nc2ccnc3cc(-c4ccncc4)ccc23)cc(OC)c1OC.Cl` [GW494610], the “%Inh” value with IKK-alpha worked out at 23%; with IKK-beta, 13%; with IKK-epsilon, 0%; with INSRR it was 13%; in the experiment with INSR, 8%; in the experiment on IRAK1, 24%. The “%Inh” value amounted to 0% in the experiment with IRAK3, 10% in the experiment with IRAK4, 0% with ITK and 33% in experiment [1].
In the case of `CC(C)c1nc(-c2cccc(NS(=O)(=O)c3c(F)cccc3F)c2)c(-c2ccnc(Nc3ccc(N4CCOCC4)nc3)n2)s1.Cl` [GSK1723980], the “%Inh” value is 0% with IKK-alpha; 0% in the experiment on IKK-beta; 39% with IKK-epsilon; 0% in the experiment on INSRR; 0% with INSR; 0% with IRAK1. In addition, the “%Inh” value with IRAK3 was 1%; with IRAK4, 6%; with ITK, 95.7%; in experiment [1], 0%.
For the molecule `O=C(Nc1n[nH]c2nc(-c3ccccc3O)ccc12)C1CC1` [SB-711880], the “%Inh” value in the experiment with IKK-alpha was 0%; in the experiment on IKK-beta, 0%; with IKK-epsilon, 10%; in the experiment on INSRR, 0%; in the experiment on INSR, 0%; in the experiment on IRAK1 it was 0%. The “%Inh” value in the experiment on IRAK3 was determined as 2%; with IRAK4 it was 0%; in the experiment on ITK it was 46%; in experiment [1], 36%.
`CC(C)(C)c1ccc(C(=O)Nc2cn3cc(-n4ccnc4)ccc3n2)cc1`: the “%Inh” value in the experiment with IKK-alpha is given as 2%; in the experiment with IKK-beta it was 9%; in the experiment on IKK-epsilon it was 0%; in the experiment on INSRR it was 5%; with INSR, 26%; in the experiment with IRAK1 it was 21%. For the same molecule, the “%Inh” value was determined as 55% in the experiment with IRAK3, 65% in the experiment with IRAK4, 14% with ITK and 11% in experiment [1].
In the case of `Cc1ccc(NC(=O)c2ccc(Cl)c(Cl)c2)cc1-c1ccc(C(=O)Nc2ccncc2)cc1` [GSK1398460], the “%Inh” value in the experiment on IKK-alpha turned out to be 0%; in the experiment on IKK-beta it was 10%; with IKK-epsilon it was 24%; with INSRR, 0%; in the experiment on INSR, 0%; in the experiment with IRAK1, 0%. In addition, the “%Inh” value in the experiment on IRAK3 came to 3%; with IRAK4, 7%; in the experiment on ITK, 10%; in experiment [1], 9%.
With `Cc1ccccc1CC(=O)N1CCc2cc(-c3cn(C)c4ncnc(N)c34)ccc21` [GSK2603346], the “%Inh” value is 12% with IKK-alpha; 28% in the experiment on IKK-beta; 49% with IKK-epsilon; 8% with INSRR; 0% in the experiment with INSR; 0% in the experiment with IRAK1. Besides, the “%Inh” value with IRAK3 stood at 0%; in the experiment on IRAK4 it was 6%; in the experiment with ITK, 20%; in experiment [1] it was 5%.
For the molecule `Cc1cccc(Nc2nc(NCCN)ncc2C(N)=O)c1` [GSK1292139], the “%Inh” value is 28% with IKK-alpha; 16% in the experiment with IKK-beta; 0% in the experiment on IKK-epsilon; 0% with INSRR; 22% in the experiment on INSR; 61% with IRAK1. Besides, the “%Inh” value with IRAK3 was 0%; in the experiment with IRAK4 it was 60%; in the experiment on ITK, 8%; in experiment [1], 27%.
Regarding `CN(c1ccc(NC(=O)Nc2cccc(Cl)c2)cc1)c1ccnc(N)n1.Cl` [GW830707], the “%Inh” value was 0% in the experiment on IKK-alpha; 0% with IKK-beta; 8% in the experiment on IKK-epsilon; 3% with INSRR; 0% in the experiment with INSR; 0% in the experiment on IRAK1. For the same molecule, the “%Inh” value is on record as 31% with IRAK3, 0% with IRAK4, 0% with ITK and 0% in experiment [1].
